Results reported in PubChem BioAssay (NCI).
This is part of a sample that, as a whole, favours compounds with a hit. Of some 79,000 tested, about 15% had one in any assay. Active and inactive are the calls of the source. No stated cut-off is given here; in the data, active means growth inhibition above about 70%; inactive means the rest.

Legend:
[1] = NCI Yeast Anticancer Drug Screen. Data for the rad52 strain (AID 147);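 further: 0% = growth of vehicle-treated control cultures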; conditions: S. cerevisiae rad52 mutant growth inhibition, hits give high values
Procedure, shortened: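 Inhibition of yeast growth, referenced to vehicle controls, was the measured output for a strain with defective DNA damage repair.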

[2] = NCI Yeast Anticancer Drug Screen. Data for the wt1 strain (AID 149);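 further: 0% = growth of vehicle-treated wt1 cultures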; conditions: S. cerevisiae wt1 strain (SPY 50644) growth inhibition, hits give high values
Procedure, shortened: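 The wt1 strain was treated with compounds, and growth was compared with vehicle-treated cultures to give inhibition.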

[3] = NCI Yeast Anticancer Drug Screen. Data for the rad50EPP+ strain (AID 151);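 further: 0% = growth of vehicle-treated control cultures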; conditions: S. cerevisiae rad50 mutant strain, hits give high values
Procedure, shortened: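 Genetically defined yeast (rad50EPP+, DNA damage repair alteration) is grown with compound, and inhibition of growth is expressed relative to vehicle-treated controls.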

[4] = NCI Yeast Anticancer Drug Screen. Data for the mgt1 strain (AID 153); conditions: S. cerevisiae mgt1 mutant growth inhibition, hits give high values
Procedure, shortened: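 In the mgt1 strain, test compounds were added and growth inhibition was determined relative to vehicle-treated controls.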

[5] = NCI Yeast Anticancer Drug Screen. Data for the rad50 strain (AID 155);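 further: 0% = growth of vehicle-only cultures of the same strain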; conditions: S. cerevisiae rad50 strain growth inhibition, hits give high values
Procedure, shortened: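 Cells are treated with compound, grown, and their growth is then scored against vehicle-only cultures of the same repair-deficient yeast strain.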

[6] = NCI Yeast Anticancer Drug Screen. Data for the mec2-1 strain (AID 157); conditions: S. cerevisiae mec2-1 strain, hits give high values
Procedure, shortened: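 Each compound was tested on mec2-1 yeast, a strain altered in DNA damage repair or cell cycle control. Growth inhibition is reported relative to vehicle.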

[7] = NCI Yeast Anticancer Drug Screen. Data for the rad14 strain (AID 159);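 further: 0% = growth of vehicle-treated control cultures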; conditions: S. cerevisiae rad14 strain growth inhibition, hits give high values
Procedure, shortened: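 Readout: yeast growth inhibition, referenced to vehicle-only cultures. Strain bears a defined alteration in DNA damage repair.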

[8] = NCI Yeast Anticancer Drug Screen. Data for the sgs1 mgt1 strain (AID 161);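 further: 0% = growth of cultures given vehicle only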; conditions: S. cerevisiae sgs1 mgt1 strain, hits give high values
Procedure, shortened: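 Read-out: growth inhibition vs vehicle controls. Cells: mutant yeast strain deficient in DNA damage repair.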

[9] = NCI Yeast Anticancer Drug Screen. Data for the CLN2oe strain (AID 163);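 further: 0% = growth of vehicle-only control cultures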; conditions: S. cerevisiae CLN2oe strain, hits give high values
Procedure, shortened: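 First, the altered yeast strain was treated with each compound; second, its growth was measured; finally, inhibition was derived by comparison with vehicle controls.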

[10] = NCI Yeast Anticancer Drug Screen. Data for the cln2 rad14 strain (AID 165);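 further: 0% = growth equal to vehicle treated cultures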; conditions: S. cerevisiae cln2 rad14 strain, hits give high values
Procedure, shortened: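 Test compounds were added to cln2 rad14 yeast cultures; inhibition of growth was then determined by comparison with vehicle treatment.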

[11] = NCI Yeast Anticancer Drug Screen. Data for the bub3 strain (AID 167); conditions: S. cerevisiae bub3 mutant strain, hits give high values
Procedure, shortened: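 Part of a panel of yeast mutants defective in DNA damage repair or cell cycle regulation. Each strain is grown with compound, and inhibition is calculated relative to solvent-treated cultures.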

[12] = NCI Yeast Anticancer Drug Screen. Data for the wt2 strain (AID 169);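 further: 0% = growth of vehicle-treated yeast cultures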; conditions: S. cerevisiae wt2 strain growth inhibition, hits give high values
Procedure, shortened: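 The panel's yeast strains carry defined changes in DNA repair or cell cycle genes. Each strain is grown with compound, and growth loss is scored relative to vehicle.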

[13] = NCI Yeast Anticancer Drug Screen. Data for the mlh1 strain (AID 171);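 further: 0% = growth of vehicle-treated control cultures of the same strain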; conditions: S. cerevisiae mlh1 strain growth inhibition, hits give high values
Procedure, shortened: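 Inhibition values reflect reduced yeast growth in the presence of compound, referenced to vehicle controls, using a strain chosen for its alteration in DNA repair or cell cycle control.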

[14] = NCI Yeast Anticancer Drug Screen. Data for the sgs1 strain (AID 173);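 further: 0% = growth of vehicle-only control cultures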; conditions: S. cerevisiae sgs1 mutant, hits give high values
Procedure, shortened: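 Vehicle-treated cultures served as reference for growth inhibition of a yeast strain altered in DNA damage repair or cell cycle control after compound exposure.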

[15] = NCI Yeast Anticancer Drug Screen. Data for the mlh1 rad18 strain (AID 175); conditions: S. cerevisiae mlh1 rad18 strain growth inhibition, hits give high values
Procedure, shortened: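 Inhibition values reflect reduced growth of mutant yeast versus vehicle-treated controls following compound exposure; the mutations affect DNA damage repair.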

[16] = NCI Yeast Anticancer Drug Screen. Data for the rad18 strain (AID 177); conditions: S. cerevisiae rad18 mutant growth inhibition, hits give high values
Procedure, shortened: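 Steps: expose repair-mutant yeast to compound; measure growth; express as inhibition relative to vehicle control.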

[17] = at 5.0 µM (retest, dose inferred, filed as 0.5)
[18] = at 50.0 µM (retest, dose inferred, filed as 5.0)

Measured: growth inhibition

OC1(C#CI)CCCCC1
active: [1]; at 11.0 µM 96% | [1]; at 33.0 µM 98% | [1]; at 100.0 µM 99% | [2]; at 11.0 µM 96% | [2]; at 33.0 µM 99% | [2]; at 100.0 µM 99% | [3]; at 11.0 µM 96% | [3]; at 33.0 µM 99% | [3]; at 100.0 µM 99% | [4]; at 11.0 µM 88% | [4]; at 33.0 µM 99% | [4]; at 100.0 µM 99% | [5]; at 11.0 µM 98% | [5]; at 33.0 µM 99% | [5]; [18] 97% | [5]; at 50.0 µM 99.7% | [5]; at 100.0 µM 99% | [6]; at 11.0 µM 89% | [6]; at 33.0 µM 99% | [6]; [18] 98% | [6]; at 50.0 µM 99.5% | [6]; at 100.0 µM 100% | [7]; at 11.0 µM 98% | [7]; at 33.0 µM 99% | [7]; at 100.0 µM 100% | [8]; [18] 97% | [8]; at 50.0 µM 98.6% | [9]; at 11.0 µM 82% | [9]; at 33.0 µM 99% | [9]; at 100.0 µM 99% | [10]; [18] 98% | [10]; at 50.0 µM 99.2% | [11]; at 11.0 µM 97% | [11]; at 33.0 µM 99% | [11]; [18] 97% | [11]; at 50.0 µM 99.3% | [11]; at 100.0 µM 99% | [12]; at 11.0 µM 98% | [12]; at 33.0 µM 99% | [12]; at 100.0 µM 100% | [13]; at 11.0 µM 96% | [13]; at 33.0 µM 99% | [13]; at 100.0 µM 99% | [14]; at 11.0 µM 96% | [14]; at 33.0 µM 99% | [14]; at 100.0 µM 99% | [15]; [18] 97% | [15]; at 50.0 µM 99.1% | [16]; at 11.0 µM 96% | [16]; at 33.0 µM 99% | [16]; at 100.0 µM 99%
inactive: [1]; at 1.2 µM 1% | [1]; at 3.7 µM 43% | [2]; at 1.2 µM -4% | [2]; at 3.7 µM 38% | [3]; at 1.2 µM -16% | [3]; at 3.7 µM 40% | [4]; at 1.2 µM -7% | [4]; at 3.7 µM -3% | [5]; at 1.2 µM -6% | [5]; at 3.7 µM 58% | [5]; [17] 67% | [6]; at 1.2 µM -4% | [6]; at 3.7 µM 6% | [6]; [17] -18% | [7]; at 1.2 µM -2% | [7]; at 3.7 µM 32% | [8]; [17] -20% | [9]; at 1.2 µM -11% | [9]; at 3.7 µM -5% | [10]; [17] -28% | [11]; at 1.2 µM -19% | [11]; at 3.7 µM 12% | [11]; [17] -35% | [12]; at 1.2 µM -7% | [12]; at 3.7 µM 28% | [13]; at 1.2 µM -14% | [13]; at 3.7 µM 17% | [14]; at 1.2 µM 1% | [14]; at 3.7 µM 37% | [15]; [17] -52% | [16]; at 1.2 µM 3% | [16]; at 3.7 µM 60%
